From PubChem BioAssay
Only some compounds are listed: those with a hit (about 8.9% of all), similar ones and a draw of the others.
SW480 rerep – inducers of DNA re-replication in SW480 colon cancer cells; SW480 DNA re-replication, Hoechst DNA content imaging, 48 h; Potency, µM (titrated, usually from 46.1 µM), for the others: top-dose re-replication activation, actives largely listed as activators; hit rate 1.8% among 340,000; AID 624297; further: potency means the concentration at half of the fitted maximal effect; % of control where 0% means no effect; nearly all actives have a fitted effect of over 55% in size
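Treated cells incubate 48 hr (37 C, 5% CO2), are stained 40 min with Hoechst, and nuclear fluorescence is enumerated; a rise in nuclei with high DNA signal marks re-replication.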
KB-V1 cytotox – kills drug-selected multidrug resistant KB-V1 cells | KB-V1 MDR cells viability, CellTiter-Glo, 72 h | Potency, µM (doses to about 46.1 µM), usual class: cytotoxic | hit rate 3.4% among 400,000; further: potency means the concentration at half of the fitted maximal effect; on the % scale 0 is the no-effect control and ±100 the full control effect; nearly all actives have a fitted effect of over 60% in size
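KB-V1 cells (P-gp-expressing MDR subline of KB-3-1) in phenol-red-free DMEM with 10% FBS were exposed to library compounds over a concentration series for 72 h at 37 degrees C. Viability read by CellTiter-Glo luminescence; concentration-effect curves fitted after normalization.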
KB-3-1 tox – KB-3-1 parental cell cytotoxicity. KB-3-1 viability, CellTiter-Glo ATP luminescence, 72 h. Potency, µM (highest dose often 46.1 µM), hits mostly cytotoxic. hit rate 1.4% among 400,000. AID 1347075; further: potency means the concentration at half of the fitted maximal effect; on the % scale 0 is the no-effect control and ±100 the full control effect; nearly all actives have a fitted effect of over 60% in size
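Luminescent ATP read-out (CellTiter-Glo) measures survival of drug-naive KB-3-1 cells after 72 h compound exposure at 37 °C. Titration series was screened from lowest to highest concentration, with DMSO vehicle plates as background controls.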
D3 ag – agonists of human D3 dopamine receptor; P35462; D3R DiscoveRx beta-arrestin cells, luminescence, 90 min; max activation, %; hit rate 0.58% among 410,000; AID 652048; in the data active means max activation above about 30%; further: 0% is about no effect
Target sequence (P35462 whole entry, looked up): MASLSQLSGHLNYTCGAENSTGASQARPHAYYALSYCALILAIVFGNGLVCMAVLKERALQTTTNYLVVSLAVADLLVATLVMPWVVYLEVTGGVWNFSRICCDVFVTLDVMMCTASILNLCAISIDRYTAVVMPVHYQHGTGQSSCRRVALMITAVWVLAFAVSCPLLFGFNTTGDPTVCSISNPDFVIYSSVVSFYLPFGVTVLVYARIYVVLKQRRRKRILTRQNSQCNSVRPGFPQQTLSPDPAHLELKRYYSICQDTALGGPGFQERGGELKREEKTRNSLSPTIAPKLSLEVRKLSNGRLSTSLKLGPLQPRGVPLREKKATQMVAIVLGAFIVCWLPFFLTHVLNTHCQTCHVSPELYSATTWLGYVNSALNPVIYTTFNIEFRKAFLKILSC
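Cells at 1500/well, incubated overnight, then treated with pinned compounds (dopamine as control) for 90 min at 37 degrees C. DiscoveRx reagent added for 30 - 60 minutes at room temperature; luminescence read.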
MCF10A rerep – inducers of DNA re-replication in MCF 10A breast cells; hit rate 2.9% among 350,000; AID 624296; MCF 10A DNA re-replication, Hoechst nuclear intensity, 48 h; Potency, µM (top dose mostly 46.1 µM), without a hit: at the top dose activity, positive = re-replication, hits mostly activators; further: potency means the concentration at half of the fitted maximal effect; % of control where 0% means no effect; nearly all actives have a fitted effect of over 50% in size
DRD3 antagonist – blocks the human D3 dopamine receptor | P35462 | D3R cells, DiscoveRx beta-arrestin luminescence, antagonist mode; stronger effect = lower value | max response, negative = inhibition, % | hit rate 2.5% among 360,000; in the data active means max response below about -50%; inconclusive means no clear call, values can overlap the other calls; further: on the % scale 0 is the no-effect control and ±100 the full control effect
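Cells expressing the human receptor were seeded at 1500 cells/well, incubated overnight at 37 degrees C in 5% CO2, then exposed to library compounds with dopamine controls for 90 minutes at 37 degrees C before luminescent detection.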
* = called active by the depositor; ! = not confirmed by another sample; [ ] = remark or other dose. Unless noted, the call rests on the fitted dose curve; in most records, active means well fitted curve in the direction sought with a large enough effect; inconclusive means small, poorly fitted or top-dose-only effect, or another doubt; inactive means no such curve, though single readings can be large; an effect the other way counts as inactive or inconclusive.

Results for O=C(CSc1ncnc2c1nnn2Cc1ccccc1)NC1CCCCC1 ?
SW480 rerep: inconclusive; KB-V1 cytotox: inactive; KB-3-1 tox: inactive; D3 ag: 0; MCF10A rerep: 23µM*; DRD3 antagonist: -23

Results for FC(F)(F)c1nnc2c(Sc3ccccn3)nc3ccccc3n12 ?
SW480 rerep: inconclusive; KB-V1 cytotox: inconclusive; KB-3-1 tox: inconclusive; D3 ag: 2; MCF10A rerep: inconclusive; DRD3 antagonist: -17

Results for Clc1ccc(CNCCCSc2ncccn2)cc1Cl ?
SW480 rerep: -1%; KB-V1 cytotox: inconclusive; KB-3-1 tox: inactive; D3 ag: 1; MCF10A rerep: 6%; DRD3 antagonist: -67*

What do the screens show for `C=CCn1c(N)c(C(=O)Nc2ccccc2)c2nc3ccccc3nc21`?
SW480 rerep: 22%[9.22 µM]; KB-V1 cytotox: inactive; KB-3-1 tox: inconclusive; D3 ag: 1; MCF10A rerep: 5.6µM*; DRD3 antagonist: 10

What do the screens show for `O=C(Nc1ccn(Cc2c(F)c(F)cc(F)c2F)n1)c1ccc(COc2cc(Cl)ccc2Cl)o1`?
SW480 rerep: 3%; KB-V1 cytotox: inactive; KB-3-1 tox: inactive; D3 ag: -1; MCF10A rerep: 10%; DRD3 antagonist: -12

What do the screens show for `Cc1ccc2c(c1)cc(CN(Cc1ccc3c(c1)OCO3)C(=O)c1ccccc1)c1nnnn12`?
SW480 rerep: 2%; KB-V1 cytotox: inactive; KB-3-1 tox: inactive; D3 ag: -10; MCF10A rerep: 4%; DRD3 antagonist: -4

How did N#Cc1ccc(NS(=O)(=O)c2ccc3c(c2)CCC(=O)N3)cc1 do in these assays?
KB-V1 cytotox: inconclusive; KB-3-1 tox: inactive

Results for Cc1ccccc1NC(=O)Cn1nc(-c2ccccc2)nc(Cc2ccccc2)c1=O ?
D3 ag: 12

How did CC(=O)Nc1cccc(NC(=O)c2ccc(C(=O)Nc3cccc(NC(C)=O)c3)nc2)c1 do in these assays?
SW480 rerep: -19%; KB-V1 cytotox: inactive; KB-3-1 tox: inactive; D3 ag: -14; MCF10A rerep: 2%; DRD3 antagonist: -23

What do the screens show for `CCC(Sc1nnnn1-c1ccccc1)C(=O)NC(C)c1ccccc1` (configuration not stated)?
SW480 rerep: -2%; KB-V1 cytotox: 5.8µM*; KB-3-1 tox: inactive; D3 ag: 14; MCF10A rerep: -5%; DRD3 antagonist: 29

Results for Cc1ccc(NC(=O)c2ccc(NCCN)c([N+](=O)[O-])c2)cc1 ?
SW480 rerep: inconclusive; KB-V1 cytotox: inactive; KB-3-1 tox: inconclusive; D3 ag: -6; MCF10A rerep: 5%; DRD3 antagonist: -9

What do the screens show for `OC(CNC1CCCCC1)CON=C1CCSc2c(Cl)cccc21` (configuration not stated)?
KB-V1 cytotox: inactive; KB-3-1 tox: inconclusive; D3 ag: -9; DRD3 antagonist: -66*

Results for COc1ccc(NC(=S)N(CCCN2CCOCC2)C(C)c2cc3cccc(OC)c3o2)cc1 (configuration not stated) ?
SW480 rerep: -4%; KB-V1 cytotox: inactive; KB-3-1 tox: inactive; D3 ag: -7; MCF10A rerep: 13%; DRD3 antagonist: -13

Results for COc1ccc(NS(=O)(=O)c2ccc(NC(=S)NC(=O)c3ccc(Br)cc3)cc2)nn1 ?
SW480 rerep: -1%; KB-V1 cytotox: inactive; KB-3-1 tox: inactive; D3 ag: -16; MCF10A rerep: 4%; DRD3 antagonist: -53*

Results for CN(C)c1ccc(C(CNC(=O)c2ccco2)N2CCCC2)cc1 (configuration not stated) ?
SW480 rerep: 1%; KB-V1 cytotox: inconclusive; KB-3-1 tox: inactive; D3 ag: -8; MCF10A rerep: 5%; DRD3 antagonist: -11

How did COc1cc(C(=O)OCCN2CCCCC2)ccc1O do in these assays?
SW480 rerep: -1%; KB-V1 cytotox: inactive; KB-3-1 tox: inactive; D3 ag: -14; MCF10A rerep: 6%; DRD3 antagonist: -58*

How did CNC(=O)C1CN(C(=O)c2cccc(S(=O)(=O)N3c4ccccc4CC3C)c2)c2ccccc2O1 (configuration not stated) do in these assays?
SW480 rerep: inconclusive; KB-V1 cytotox: inactive; KB-3-1 tox: inactive; D3 ag: 0; MCF10A rerep: 14%; DRD3 antagonist: -9

Results for O=C1c2ccccc2S(=O)(=O)N1CCS(=O)(=O)c1ccc(F)cc1 ?
SW480 rerep: 16%; KB-V1 cytotox: inactive; KB-3-1 tox: inactive; D3 ag: 87*; MCF10A rerep: 14%; DRD3 antagonist: -17

How did CC1=C(C(=O)Nc2ccccc2)C(c2ccc(C)o2)n2c(s/c(=C/c3ccccc3)c2=O)=N1 (configuration not stated) do in these assays?
SW480 rerep: -3%; KB-V1 cytotox: inactive; KB-3-1 tox: inactive; D3 ag: -2; MCF10A rerep: 15µM*; DRD3 antagonist: -7

Results for COc1ccccc1Nc1nnc(SCC(=O)NC(=O)Nc2ccc3c(c2)OCCO3)s1 ?
SW480 rerep: 17%; KB-V1 cytotox: inactive; KB-3-1 tox: inactive; D3 ag: 1; MCF10A rerep: 21µM*; DRD3 antagonist: -2

What do the screens show for `Cc1ccc(C2C3=C(CC(C)(C)CC3=O)NC3=C2C(=O)c2ccccc23)cc1` (configuration not stated)?
SW480 rerep: -4%; KB-V1 cytotox: inactive; KB-3-1 tox: inconclusive; D3 ag: -3; MCF10A rerep: 3%; DRD3 antagonist: -15

What do the screens show for `CC1=C(C(N)=O)C(c2ccc(C)cc2)n2nc(SCc3ccccc3F)nc2N1` (configuration not stated)?
KB-V1 cytotox: inconclusive; KB-3-1 tox: inactive; D3 ag: -1

How did Cc1cccc(S(=O)(=O)c2cn(C)c3cc(N4CCN(c5ccccc5)CC4)c(F)cc3c2=O)c1 do in these assays?
D3 ag: 4

How did CNCCCC12CCC(c3ccccc31)c1ccccc12 do in these assays?
SW480 rerep: inconclusive; KB-V1 cytotox: inconclusive; KB-3-1 tox: inconclusive; MCF10A rerep: inconclusive; DRD3 antagonist: -77*!

Results for COCc1cc(C)nc2sc(C(=O)Nc3ccccc3F)c(N)c12 ?
SW480 rerep: 12µM*; KB-V1 cytotox: inactive; KB-3-1 tox: inconclusive; D3 ag: 0; MCF10A rerep: 6.5µM*; DRD3 antagonist: 2

How did Cc1ccc(C(=O)N/C(=C\c2ccc(-c3ccc(Br)cc3)o2)C(=O)NCCCN(C)C)cc1 do in these assays?
SW480 rerep: 7.3µM*; KB-V1 cytotox: inconclusive; KB-3-1 tox: 5.8µM*; D3 ag: -15; MCF10A rerep: inconclusive; DRD3 antagonist: inconclusive

What do the screens show for `Clc1ccc2nc(-c3cccc(SC4CCCCC4)c3)c(NCc3ccccc3)n2c1`?
SW480 rerep: -2%[9.22 µM]; KB-V1 cytotox: inactive; KB-3-1 tox: inactive; D3 ag: 12; MCF10A rerep: inconclusive; DRD3 antagonist: 11

What do the screens show for `C=CCNC(=O)COc1ccc(S(=O)(=O)NC2CCCCC2)cc1`?
SW480 rerep: 15µM*; KB-V1 cytotox: inactive; KB-3-1 tox: inactive; D3 ag: 1; MCF10A rerep: 10µM*; DRD3 antagonist: -3
